We go through 86 sequences from paper PMC10668032, “Altered binding affinity of SIX1-Q177R correlates with enhanced WNT5A and WNT pathway effector expression in Wilms tumor”.

In all, about 33,000 sequences were measured (“e-score”: median about -0.05, highest 2% from about 0.38 on). The list comes from a sample in which the highest values are over-represented; it also holds similar and randomly drawn sequences.

This assay addresses T1, SIX1-Q177R homeodomain (human, UniProt Q15475 108-198, Q177R).
T1 sequence: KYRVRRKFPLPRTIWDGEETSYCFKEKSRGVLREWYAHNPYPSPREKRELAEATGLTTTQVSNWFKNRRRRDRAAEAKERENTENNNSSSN
Description: universal protein binding microarray; Universal all-10-mer PBM (8x60K, AMADID 030236), 300 nM GST-tagged protein, Alexa Fluor 488 anti-GST; buffer, salt, pH and temperature not stated (as in Berger); high values mean tight binding. The note with it: protein: ivt; tags: N-terminal GST; dsDNA, one strand shown. In outline:
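Duplicate protein binding microarrays (universal 'all 10-mer', 8×60K format) were incubated with GST-tagged homeodomains at 300 nM final concentration. Binding was quantified as 8-mer E-scores with the Universal PBM Analysis Suite.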
In the case of CATACACC, the binding signal stood at 0.4625 ± 0.00144 E-score.

In the case of AGTGTTAA, the binding signal worked out at 0.394 ± 0.0556 E-score.

For CCCCTCCG, the binding signal came to 0.2736 ± 0.00272 E-score.

For the sequence ACCCCTAG, the binding signal was 0.208 ± 0.00908 E-score.

On to GACACCCC, for which the binding signal amounted to 0.487 ± 0.00971 E-score.

On to CACTGTTA, for which the binding signal was 0.255 ± 0.0243 E-score.

GAGGGTAC: the binding signal was 0.183 ± 0.0122 E-score.

On to CCGGTGCG, for which the binding signal is 0.179 ± 0.0475 E-score.

On to CGCGCTAC, for which the binding signal came to 0.15 ± 0.0294 E-score.

In the case of CCGGACAC, the binding signal is 0.427 ± 0.0142 E-score.

Turning to ACACGAAG, the binding signal came to 0.346 ± 0.00991 E-score.

For GTGTCCTA, the binding signal was 0.4 ± 0.0124 E-score.

For the sequence CGCACCCA, the binding signal was determined as 0.193 ± 0.0349 E-score.

As to CGACACCG, the binding signal was 0.4907 ± 0.00417 E-score.

In the case of ACGTGTAT, the binding signal came out at 0.321 ± 0.0343 E-score.

Regarding CTACTCCA, the binding signal worked out at 0.242 ± 0.00788 E-score.

As to AAGACGTG, the binding signal stood at 0.166 ± 0.073 E-score.

As to AGGTACTA, the binding signal came out at 0.1967 ± 0.000601 E-score.

For the sequence ACACGACC, the binding signal amounted to 0.4169 ± 0.00152 E-score.

On to TAGTATCA, for which the binding signal was determined as 0.221 ± 0.0229 E-score.

As for CCCGACCC, the binding signal amounted to 0.187 ± 0.0176 E-score.

Take ACGGTGTG: the binding signal was found to be 0.367 ± 0.0153 E-score.

As for CACCGAAC, the binding signal is 0.335 ± 0.0128 E-score.

As for AAGTCGTG, the binding signal came out at 0.169 ± 0.0361 E-score.

On to GGTGCTTA, for which the binding signal is 0.234 ± 0.00599 E-score.

For the sequence CTAAACAC, the binding signal worked out at 0.364 ± 0.00812 E-score.

Take AACGTGTC: the binding signal was determined as 0.3481 ± 0.00176 E-score.

Regarding CACGCCGG, the binding signal came out at 0.287 ± 0.0131 E-score.

With ACCGGTGC, the binding signal was determined as 0.238 ± 0.0365 E-score.

With CTCCTACA, the binding signal is 0.243 ± 0.0252 E-score.

Consider GGGGGTAA, for which the binding signal came to 0.354 ± 0.0195 E-score.

Consider ACCCGACG, for which the binding signal was 0.208 ± 0.0142 E-score.

Take CACTCGTA: the binding signal is 0.152 ± 0.0172 E-score.

Turning to ACCCTCCG, the binding signal is 0.271 ± 0.0147 E-score.

Take CGCACCAC: the binding signal is 0.206 ± 0.0107 E-score.

Take CATACTCC: the binding signal is 0.21183 ± 0.000205 E-score.

As for GTATCACA, the binding signal was 0.3 ± 0.034 E-score.

Consider CACGTGCC, for which the binding signal was 0.225 ± 0.0142 E-score.

Regarding CCCCAATA, the binding signal turned out to be 0.153 ± 0.00289 E-score.

Regarding AAGTGTAA, the binding signal turned out to be 0.4 ± 0.0567 E-score.

As to CATCAGCG, the binding signal came to 0.153 ± 0.0322 E-score.

As for GTGGGTCA, the binding signal was determined as 0.166 ± 0.0309 E-score.

As to CAGTGTCC, the binding signal came to 0.374 ± 0.0168 E-score.

With CAAGCACC, the binding signal was determined as 0.176 ± 0.0183 E-score.

ACACCAAC: the binding signal worked out at 0.4617 ± 0.00175 E-score.

For CACTAACA, the binding signal was found to be 0.284 ± 0.0307 E-score.

CTTTCACA: the binding signal was 0.24 ± 0.00834 E-score.

As for ACGCTACA, the binding signal was 0.161 ± 0.0151 E-score.

With CAGGTATC, the binding signal amounted to 0.328 ± 0.00751 E-score.

For the sequence GTGTGTGA, the binding signal is 0.229 ± 0.0436 E-score.

For the sequence GATACGGA, the binding signal was 0.215 ± 0.00231 E-score.

For the sequence ACACGGAC, the binding signal is 0.367 ± 0.00972 E-score.

ATGAACAC: the binding signal was found to be 0.4 ± 0.0197 E-score.

Take CGAGTACG: the binding signal came out at 0.19 ± 0.0193 E-score.

As to ACACCGAC, the binding signal worked out at 0.475 ± 0.00507 E-score.

Turning to AGTGATCC, the binding signal worked out at 0.184 ± 0.018 E-score.

Regarding CCAGAACA, the binding signal was determined as 0.261 ± 0.00433 E-score.

With CAGTGTTA, the binding signal was 0.402 ± 0.00939 E-score.

As to CGGACACG, the binding signal was determined as 0.373 ± 0.0179 E-score.

ACTCCACC: the binding signal was found to be 0.275 ± 0.00877 E-score.

With AAACACGT, the binding signal worked out at 0.307 ± 0.0183 E-score.

CCGGAGTA: the binding signal worked out at 0.227 ± 0.00414 E-score.

ATAGTATA: the binding signal was 0.175 ± 0.0632 E-score.

On to CACCAAGC, for which the binding signal is 0.26 ± 0.0355 E-score.

Turning to AACCCCGG, the binding signal turned out to be 0.2652 ± 0.00233 E-score.

With GAAGATAC, the binding signal was 0.16 ± 0.0546 E-score.

Take GTGTTCAA: the binding signal worked out at 0.3855 ± 0.00337 E-score.

Regarding CCCCGACC, the binding signal was determined as 0.15745 ± 0.000156 E-score.

On to CGACGCGA, for which the binding signal is 0.151 ± 0.0242 E-score.

Turning to CCCGGGAG, the binding signal was determined as 0.189 ± 0.00274 E-score.

Consider ATCGCGGG, for which the binding signal is 0.167 ± 0.0319 E-score.

CCCGGGTC: the binding signal was 0.335 ± 0.0417 E-score.

For the sequence CGTTACCC, the binding signal was 0.207 ± 0.026 E-score.

For CCCTAGTC, the binding signal was 0.167 ± 0.0143 E-score.

With TCGTGTCA, the binding signal was 0.4434 ± 0.00419 E-score.

On to ATAGTGTA, for which the binding signal came to 0.391 ± 0.0352 E-score.

In the case of CGTGACTC, the binding signal is 0.207 ± 0.00528 E-score.

In the case of ACTCGGAC, the binding signal was determined as 0.179 ± 0.0406 E-score.

With TCACCCCA, the binding signal amounted to 0.184 ± 0.0578 E-score.

As to AAGTGTAG, the binding signal was found to be 0.37 ± 0.0123 E-score.

With CACCGTTA, the binding signal is 0.24 ± 0.0265 E-score.

With AACACCGC, the binding signal came to 0.47579 ± 0.000382 E-score.

On to AGGTGCAC, for which the binding signal is 0.264 ± 0.00684 E-score.

For AACACTTC, the binding signal was 0.326 ± 0.0413 E-score.

Take ACGTGTTC: the binding signal is 0.3144 ± 0.00304 E-score.

Consider GGTGTGCA, for which the binding signal was determined as 0.391 ± 0.0295 E-score.
